The panel holds about 83,000 compounds, 20% with a hit somewhere; the sample as a whole holds those more often.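 Results are percent growth after 48 hours of single-concentration exposure. 100 means growth as in untreated cells, lower positive values show inhibition; negative values down to -100 show cell death.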 Active and inactive are the calls of the source. Rule for the calls: active = growth percent below 10; inactive = the rest.
Experiments:
Assay in all cases: NCI-60 one-dose screen, 48 h (100 = growth as untreated, 0 = no growth, -100 = all killed)
[1] = tested on: SK-MEL-2 melanoma; conditions: 10 µM unless noted
[2] = tested on: SN12C renal; conditions: 10 µM unless noted
[3] = tested on: UO-31 renal; conditions: 10 µM unless noted
[4] = tested on: TK-10 renal; conditions: 10 µM unless noted
[5] = tested on: ACHN renal; conditions: 10 µM unless noted
[6] = tested on: CAKI-1 renal; conditions: 10 µM unless noted
[7] = tested on: A498 renal; conditions: 10 µM
[8] = tested on: HL-60(TB) leukemia; conditions: 10 µM unless noted
[9] = tested on: CCRF-CEM leukemia; conditions: 10 µM unless noted
[10] = tested on: MOLT-4 leukemia; conditions: 10 µM unless noted
[11] = tested on: SR leukemia; conditions: 10 µM unless noted
[12] = tested on: RPMI-8226 leukemia; conditions: 10 µM unless noted
[13] = tested on: OVCAR-8 ovarian; conditions: 10 µM unless noted
[14] = tested on: OVCAR-5 ovarian; conditions: 10 µM unless noted
[15] = tested on: OVCAR-4 ovarian; conditions: 10 µM unless noted
[16] = tested on: SK-OV-3 ovarian; conditions: 10 µM unless noted
[17] = tested on: IGROV1 ovarian; conditions: 10 µM unless noted
[18] = tested on: OVCAR-3 ovarian; conditions: 10 µM unless noted
[19] = tested on: EKVX NSCLC; conditions: 10 µM unless noted
[20] = tested on: HS 578T breast; conditions: 10 µM unless noted

Measured: growth

N/C(=N\N=C\c1ccc(-c2ccccc2)cc1)N[N+](=O)[O-]
active: [7] 5.42% | [8] -16.2% | [10] 5.54% | [11] 5.79% | [18] -19.8%
inactive: [1] 47.1% | [2] 53.3% | [3] 45.2% | [4] 44.6% | [5] 52.5% | [6] 27.5% | [9] 11.9% | [12] 20.1% | [13] 42.6% | [14] 56.9% | [15] 61.5% | [16] 35.4% | [17] 34.6%

CCOC(=O)C(Cc1ccc(N(CCCl)CCCl)cc1)NC(=O)C(CC(C)C)NC(C)=O (centres undefined)
inactive: [19] 114% | [2] 25.4% | [8] 13.1% | [9] 12.3% | [13] 32.6% | [14] 36.8% | [16] 53.3% | [17] 22.5%
active: [1] -2.13% | [3] -48.7% | [5] 8.89% | [6] -20.7% | [10] 6.43% | [11] -13.9% | [15] -16.2% | [18] -34.4%

O=C(Nc1ccc([As]=[As]c2ccc(NC(=O)c3ccccc3)cc2)cc1)c1ccccc1 (centres undefined)
active: [1] -81.4% | [19] -69.1% | [3] -96.7% | [5] -92.4% | [6] -80.2% | [7] -97.5% | [8] -53.9% | [10] -27.5% | [13] -82.1% | [14] -89.1% | [15] -43.1% | [17] -40.4% | [18] -94% | [20] -75.8%
inactive: [12] 13.7%

CC(C)[C@@H]1NC(=O)[C@]2(C)CSC(=N2)c2csc(n2)CNC(=O)C[C@@H](/C=C/CCS)OC1=O
inactive: [19] 32.4% | [2] 31.7% | [3] 10.4% | [11] 12% | [14] 25% | [15] 27.7%
active: [1] -28.2% | [5] 5.8% | [7] -74.8% | [8] 8.48% | [9] 9.97% | [10] 7.47% | [12] -15.4% | [13] -11.9% | [16] -12.6% | [17] 0.877% | [18] -21.3% | [20] 7.81%

COc1cc2c(cc1OCc1ccccc1)C(CC(C)C)=[N+](C)CC2
inactive: [1] 82.1% | [19] 68.6% | [3] 87.9% | [4] 94% | [5] 99.2% | [6] 96.2% | [7] 95.9% | [8] 73% | [9] 73.1% | [10] 91.8% | [11] 89.9% | [13] 73.5% | [14] 93% | [15] 71.5% | [16] 93.1% | [18] 65.7% | [20] 83.1%

Nc1ccc(Cl)cc1
inactive: [1] 95.7% | [19] 95.7% | [2] 95.3% | [3] 94.9% | [5] 108% | [7] 103% | [8] 95% | [9] 98.2% | [10] 94.3% | [11] 102% | [12] 98.9% | [13] 97.4% | [14] 100% | [15] 106% | [16] 92% | [17] 105% | [20] 98.9%

COC(=O)[C@@H](C)C[C@H](Cc1ccccc1)NC(=O)c1nc([C@@H](C[C@H](C(C)C)N(C)C(=O)[C@@H](NC(=O)[C@H]2CCCN2C)C(C)C)OC(C)=O)sc1C
inactive: [1] 36.6% | [19] 45.4% | [2] 31% | [3] 43.9% | [5] 19.6% | [9] 10.3% | [10] 15.3% | [12] 20.6% | [13] 14.5% | [14] 30.7% | [15] 49.9% | [17] 27.4% | [20] 18.8%
active: [7] -2.29% | [8] -33.5% | [11] 5.28% | [16] 1.93% | [18] -9.82%
